# ChEMBL document CHEMBL3988442, “University of Dundee, Small-Polar-MMV Screening Library” (2021)
# About 13,000 (27%) of roughly 48,000 compounds showed an effect of 50% or more. Some of the results follow.
# Test system: Wolbachia pipientis
# Test: Anti-Wolbachia Cell-Based Screen
# Assay type: functional
# Design: scale not given: in the data most compounds retested in dose-response had high values
# Conditions: 5 µM
row,Structure (SMILES),Percent Effect [%]
1,COc1ccc(N2CCCC3(C2)CN(c2ncccn2)CCO3)cc1 (stereo not given),2.929
2,COc1ccc(C(=O)N2CCCC2c2ccco2)cc1OC (stereo not given),-0.7331
3,COC(C)(C)c1noc(C2(C#N)CCCC2)n1,-17.37
4,COc1cccc(C(=O)N2C[C@@H](CN(C)CCO)[C@@H](CO)C2)c1C,-4.304
5,CN1CCCN(S(=O)(=O)c2cn(C)cn2)c2cc(F)ccc21,-12.29
6,COCCN(C)CCN1CC2(CCN(C3CCCCC3)CC2)OC1=O,5.41
7,CCNc1cc2c(nn1)CCN(C(=O)c1ccc(-n3cccn3)nc1)C2,97.41
8,Cc1ncsc1C(=O)NCCNc1cnccn1,4.216
9,Nc1nc(NCCO)cc(N2CCc3c([nH]c4ccccc34)C2)n1,98.87
10,Nc1ncc(-c2ccc(F)cc2)c(C2CCCNC2)n1 (stereo not given),107.7
11,COC1CN(C(=O)CC(C)C)CCC(=O)N(C)c2ccccc21 (stereo not given),94.68
12,COc1ccc(-c2nc(CN3CCN(CCO)CC3)co2)cc1,6.071
13,Cc1nc(-c2cccc(C#N)c2)nn1CC1(O)CCCCC1,-14.51
14,CC(=O)c1ccc(N2CCC3(CCC(=O)N(C4CC4)C3)CC2)nc1,5.2
15,Cc1ccnc(C2CCN(C(=O)c3cnn(C)c3)C2)n1 (stereo not given),83.36
16,O=C(c1ccncc1)N1CCc2c(COCC3CC3)cncc2C1,-2.638
17,Cc1ccsc1C(Cc1ccccc1)NC(=O)CSCC(N)=O (stereo not given),-6.461
18,Cc1nn(-c2ccccc2)cc1C(=O)N1CCCC1c1cnn(C)c1 (stereo not given),105.2
19,CC(C)(C)CN1CCC(c2nccnc2Nc2cnccn2)CC1,104.1
20,O=C1CN(c2ccc(CNC(=O)NCc3ccoc3)cc2)CCN1,94.29
21,CCCn1nnnc1CSc1nccn1Cc1ccccn1,-4.795
22,CC(NC(=O)N(C)Cc1ccc(Cl)s1)c1ccccn1 (stereo not given),6.324
23,Cc1ccoc1C(=O)NCCOc1ncc(Cl)cc1Cl,-11.16
24,CCNc1ncc(C(=O)NC2CCOCC2)cn1,-0.8414
25,Cc1nc(CN2C(=O)CCC23CCN(Cc2ccco2)CC3)cs1,111.9

row,Structure (SMILES),Percent Effect [%]
1,CNCC(=O)Nc1ccc(-c2cnc(NCCS(C)(=O)=O)nc2)cc1,99.21
2,O=C(CCc1ccco1)NCC1CCCN1c1cccnn1 (stereo not given),2.662
3,O=C(C1CCS(=O)(=O)CC1)N1C[C@H]2CC[C@@H]1CN(Cc1ccccc1)C2,-12.98
4,c1ccc(Cc2noc(CN3CCCCC3C3OCCO3)n2)cc1 (stereo not given),-5.666
5,CSCc1cccc(S(=O)(=O)NCCCO)c1,-5.091
6,CSCC[C@@H](CO)Nc1ccc(-c2nc(-c3ccccc3F)no2)cn1,-8.084
7,COc1ccc(NC(=O)N2CCCCCC2c2ccncc2)cn1 (stereo not given),-7.407
8,CN1C(=O)[C@H]2CC[C@@H]1CN(C(=O)c1sccc1S(N)(=O)=O)C2,0.6963
9,CC(Cc1ccco1)NC(=O)NCc1ncnn1C (stereo not given),9.946
10,O=C(c1ccc(Oc2cccnc2)cc1)N1CCN(CCO)CC1,6.053
11,CC(=O)NCCc1cn(-c2cc(F)ccc2C)cn1,0.929
12,CCc1cnc(CN(C(C)=O)C2CCN(CCc3ccncc3)C2)o1 (stereo not given),111.3
13,Cc1cccc2[nH]c(C3CCN(C(=O)c4c[nH]c(=O)[nH]c4=O)CC3)nc12,-6.416
14,COc1c(CNCc2ccnc(N3CCCC3)c2)c(C)nn1C,5.629
15,CCN(C)c1ncnc2c1CCN(C(=O)[C@H]1CCCO1)CC2,4.637
16,COc1ccc(-c2c(C)nn3c(=N)c(C#N)n[nH]c23)cc1,88.05
17,Fc1cnccc1CN1CCCC2(CCN(c3ncccn3)CC2)C1.O=C(O)C(F)(F)F,-3.022
18,O=C(CCCN1CCCCC1)N1CCN(C(=O)c2ccc[nH]2)CC1,1.236
19,CN(C)C(=O)CN1C[C@@H]2CC[C@H](C1)N(Cc1ccc3nsnc3c1)C2,10.45
20,Cc1cc(N2CCN(C(=O)Cc3ccc4c(c3)OCO4)CC2)cc(C)n1,-8.837
21,Cc1cc(NC(=O)N(Cc2ccc(C#N)cc2)C(C)C)no1,2.443
22,CN1CCN(Cc2cnc3n2CCN(C(=O)c2cscn2)C3)CC1,22
23,Cc1cc(C2CCCN2Cc2nc(-c3ccco3)no2)on1 (stereo not given),9.843
24,CCN(CC)CCNC(=O)c1ccc(-n2ccc3ccccc32)s1,94.19
25,CNC(=O)C(C)(C)N(C)C(=O)c1cc(COc2ccccc2OC)[nH]n1,-2.904
